# In the library only some 2.9% were active in any assay of this set; here they are far more common.
# PAFAH1B3 inh – PAFAH1B3 (human) inhibition; inhibition, % at 3.39 µM; Q15102; AID 492972; recombinant PAFAH1B3, FP-rhodamine probe, fluorescence polarization; 340,000 tested, 0.28% active;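 active means inhibition above the screen-wide average of all tested compounds plus 3 SD, cut at about 25% in these data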;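 further: 0% = enzyme with DMSO only and 100% = wells lacking PAFAH1B3 protein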
# Target sequence (Q15102 whole entry, looked up): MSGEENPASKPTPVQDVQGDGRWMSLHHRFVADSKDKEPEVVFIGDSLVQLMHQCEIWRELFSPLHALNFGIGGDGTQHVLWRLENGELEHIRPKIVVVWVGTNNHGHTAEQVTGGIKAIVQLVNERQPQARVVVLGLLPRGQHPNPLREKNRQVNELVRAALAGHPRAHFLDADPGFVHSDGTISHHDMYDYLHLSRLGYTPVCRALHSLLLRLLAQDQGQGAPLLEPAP
# PAFAH2 inh – PAFAH2 (human) inhibition | 340,000 tested, 0.99% active | AID 492956 | recombinant PAFAH2, FP-rhodamine activity probe, fluorescence polarization | inhibition, % at 3.39 µM | Q99487;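 active means inhibition above the mean over all tested compounds plus 3 SD, cut at about 30% in these data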;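 further: inhibitors block probe labeling of enzyme so polarization drops; 0% = enzyme with DMSO and 100% = wells lacking PAFAH2 protein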
# Fam108B counter – blocks mouse Fam108B hydrolase in RBBP9 counter-screen | recombinant Fam108B, FP-Rh probe fluorescence polarization | inhibition, % at 9.51 µM | 300,000 tested, 0.33% active | AID 1947;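 active means inhibition above the screen mean inhibition plus 3 SD, computed separately per campaign, cut at about 18% in these data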;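 further: inhibitors lower polarization as less probe binds the enzyme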
# pPAFAH FP inh – inhibitors of human plasma PAF acetylhydrolase (pPAFAH); recombinant pPAFAH, FP-rhodamine probe fluorescence polarization; 330,000 tested, 1.5% active; inhibition, % at 3.39 µM; Q13093;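 active means inhibition above the mean inhibition across the screen plus 3 SD, cut at about 25% in these data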;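 further: inhibitors block binding of the rhodamine activity-based probe so polarization drops; 0% = enzyme with DMSO and 100% = wells lacking pPAFAH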
# PAFAH1B2 FP inh – PAFAH1B2 (human) inhibition; recombinant PAFAH1B2, FP-rhodamine activity probe, fluorescence polarization; inhibition, % at 3.39 µM; 340,000 tested, 1.2% active; AID 492953;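 active means inhibition above the mean of all tested compounds plus 3 SD, cut at about 24% in these data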;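 further: 0% = enzyme with DMSO and 100% = wells lacking PAFAH1B2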
# PME-1 inh – blocks human protein phosphatase methylesterase 1; Q9Y570; recombinant PME-1, FP-Rh probe fluorescence polarization; inhibition, % at 5.9 µM; 320,000 tested, 0.53% active;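 active means inhibition above the campaign mean of all compounds plus 3 SD, cut at about 26% in these data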;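 further: competitive labeling of PME-1 active site by serine hydrolase directed probe; 0% = PME-1 with DMSO and 100% = wells lacking PME-1 enzyme; inhibitors block probe labeling so polarization falls and inhibition rises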
# Target sequence (Q9Y570 whole entry, looked up): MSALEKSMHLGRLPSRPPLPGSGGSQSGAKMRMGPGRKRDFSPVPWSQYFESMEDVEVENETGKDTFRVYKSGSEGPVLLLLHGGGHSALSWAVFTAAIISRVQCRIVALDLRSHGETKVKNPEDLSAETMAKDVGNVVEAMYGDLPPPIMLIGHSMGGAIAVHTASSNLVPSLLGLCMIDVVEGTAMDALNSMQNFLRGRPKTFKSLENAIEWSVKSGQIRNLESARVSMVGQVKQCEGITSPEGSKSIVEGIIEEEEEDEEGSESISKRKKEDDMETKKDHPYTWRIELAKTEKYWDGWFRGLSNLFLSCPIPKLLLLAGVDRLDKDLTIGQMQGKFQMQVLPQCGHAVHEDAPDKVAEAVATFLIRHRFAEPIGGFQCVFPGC
# * hit, by the source's call; / = not tested or not shown.
SMILES,PAFAH1B3 inh,PAFAH2 inh,Fam108B counter,pPAFAH FP inh,PAFAH1B2 FP inh,PME-1 inh
CC1(C)N([O-])c2cc([N+](=O)[O-])ccc2[N+]1=O,/,/,15,31*,/,23
CC(C)n1cc([C@@H]2C[C@H]3CN(Cc4cccc(Cl)c4)C(=O)[C@]34CCCN24)cn1,-1,-7,-2,0,3,-2
O=C(Cn1cnc([N+](=O)[O-])c1)c1ccc(Cl)cc1,1,-4,-2,4,7,6
CC(C)(C)[C@H]1COC(=O)[C@@H](Cc2ccc(F)cc2)C/C=C\C[C@@H](CC(=O)N[C@@H](CO)Cc2ccccc2)C(=O)N1,-2,0,/,0,34*,/
O=C(C1CCCCC1)N1CCC(c2nc3c(nnn3Cc3ccccc3Cl)c(=O)[nH]2)CC1,1,5,/,/,4,/
O=C(NN=Cc1cc(Br)c(O)c(Br)c1)c1ccccc1NS(=O)(=O)c1cccs1,30*,11,/,31*,4,/
CCOC(=O)c1c(C)[nH]c(C2=NNC(=Nc3ccccc3)SC2)c1C,-1,-2,/,/,-5,/
CCN1CCN(C(=S)Nc2cccc([N+](=O)[O-])c2)CC1,5,0,-2,5,2,1
CCCCN(CCCC)CCNC(=O)c1cn(CC)c2ccc(S(=O)(=O)N(C)C3CCCCC3)cc2c1=O,6,4,1,5,5,82*
CS(=O)(=O)N1N=C(c2ccccc2)CC1c1ccc2c(c1)OCO2 (stereo not drawn),-10,-90,-7,-22,-18,28*
O=C(O)c1cc(N/N=C2/CC(c3ccccc3)Oc3ccccc32)ccc1Cl (stereo not drawn),7,17,1,34*,2,8
Cc1ccc(-c2nc(C=Nc3ccc(O)cc3)c(O)o2)cc1,13,19,/,/,5,/
N/C(=N\OC(=O)CCC1CCCC1)c1ccc(Cl)cc1,-7,10,3,-2,25*,1
O=C(O)/C=C\c1cc2c(cc1[N+](=O)[O-])OCO2,3,1,4,1,-1,-2
CC(NC(=O)C1CCCC1)c1ccc(Br)cc1 (stereo not drawn),3,3,0,2,40*,-2
O=C(N1CCC(n2nc(-c3ccccc3)oc2=O)CC1)C1(c2ccccc2)CC1,-7,-5,0,4,-3,-4
NC(=O)NC(=O)COC(=O)c1cccc(S(=O)(=O)N2CCCCCC2)c1,2,-1,0,-4,27*,2
COc1ccccc1NC(=O)C(=O)NNS(=O)(=O)c1ccc2ccccc2c1,11,-1,-1,7,34*,2
CCCCCCCCN1[C@@H](CC(=O)O)c2cc(C(F)(F)F)ccc2S1(=O)=O,10,7,2,8,27*,7
COCCCn1c(SCC(=O)Nc2sc3c(c2C#N)CCCC3)nnc1-c1ccncc1,3,11,1,26*,0,11
C=CCn1cc(CN2CCC(C(=O)Nc3cccc(-c4cccc(F)c4)c3)CC2)c(C)n1,8,-1,-3,1,0,4
c1ccc(-c2cc(NCCN3CCCCC3)c3ccccc3n2)cc1,6,-2,-1,3,2,3
[N-]=[N+]=CC(=O)C(O)(c1ccccc1)C(Cl)c1ccccc1 (stereo not drawn),/,/,-7,-3,/,-8
Cc1nnc2ccc(-c3ccc(NS(=O)(=O)c4ccc(Cl)s4)cc3)nn12,3,-1,/,26*,-2,3
CC(C)(C)c1ccc(C(=O)CC(=O)c2cc(Cl)ccc2O)cc1,4,-6,-4,-2,0,-6
SMILES,PAFAH1B3 inh,PAFAH2 inh,Fam108B counter,pPAFAH FP inh,PAFAH1B2 FP inh,PME-1 inh
Cc1ccc(C(=O)Nc2c3c(nn2C(C)(C)C)CS(=O)(=O)C3)cc1C,3,2,0,4,-1,-5
O=S(=O)(Nc1cccnc1)c1ccc(Br)c2ccccc12,9,3,-3,11,26*,5
O=S(=O)(c1ccc2[nH]c3c(c2c1)CCCC3)N1CCCCC1,5,7,1,14,5,4
CC(CS(=O)(=O)c1ccc2c(c1)NC(=O)CS2)C(=O)N1CCN(c2cccc(Cl)c2)CC1 (stereo not drawn),0,-2,1,25*,-1,6
CC1CCCCC1NC(=O)COC(=O)c1ccc2ccccc2n1 (stereo not drawn),4,13,-1,27*,2,5
O=C(O)CCC(=O)N1CCN(c2nc(-c3ccccc3Cl)c3cc(Br)ccc3n2)CC1,6,8,-2,33*,0,4
CCOC(=O)N1CC=C2C(C#N)=C(N)C(C#N)(C#N)[C@H](c3ccc(OCC)c(OCC)c3)[C@H]2C1,4,-2,5,5,3,18
O=C(COC(=O)CCNS(=O)(=O)c1ccccc1)NC(=O)Cc1ccccc1,5,-3,/,30*,8,3
CCOc1ccc(C(=O)Nc2ccc(-c3nc4ccccc4[nH]3)cc2)cc1[N+](=O)[O-],-13,-26,-22,3,-8,-15
CN(CC(=O)Nc1ccc(F)cc1)C(=O)COC(=O)c1ccc(=O)n(Cc2ccccc2)n1,3,2,/,29*,5,5
O=C(COC(=O)c1ccc(NS(=O)(=O)c2cccs2)cc1)NCC1CCCO1 (stereo not drawn),3,22,4,8,1,-5
Cc1ccccc1OCC(=O)OCC(=O)Nc1cc(S(C)(=O)=O)ccc1Cl,7,3,-1,8,2,-3
O=C(COc1ccccc1)N1CCc2ccccc21,0,11,-1,3,6,2
Cc1nc2c(C(=O)NCc3ccc4c(c3)OCO4)c[nH]n2c(=O)c1Cl,13,7,4,21,4,1
COc1ccc(N(C(=O)c2ccc3c(c2)OCO3)C2C=CS(=O)(=O)C2)c(OC)c1 (stereo not drawn),6,-3,0,1,1,-5
Cc1cccc(NC(=S)NNC(=O)c2csc3c2CCCC3)c1,0,2,-3,26*,4,0
O=Nc1ccc(O)c2ncccc12,8,10,3,6,10,21
O=C(O)c1ccccc1C(=O)NCCc1c(C(=O)O)[nH]c2ccc(Cl)cc12,7,6,1,3,33*,-2
C[C@@H]1CN(Cc2nc(Cc3ccccc3F)no2)C[C@H](C)O1,2,-5,-4,-2,5,0
Cc1ccccc1NS(=O)(=O)c1ccc(OCC(=O)NCc2ccccn2)cc1,10,11,-2,29*,2,2
CC1CCCCC1NS(=O)(=O)c1ccc(S(=O)(=O)N2CCCC2)cc1 (stereo not drawn),3,2,1,26*,14,1
